These results are taken from PubChem BioAssay (Tox21).

Assay [1] is described as follows: qHTS assay to identify small molecule agonists of the estrogen receptor alpha (ER-alpha) signaling pathway in the presence of an antagonist - cell viability counter screen (AID 1259386).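 Also: cells exposed to compounds for 22 h at 37 °C before the viability read; nearly all actives have a fitted effect of over 30% in size.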 Also: potency is read from the fitted curve at half-maximal effect. The method, boiled down:
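Read-out: CellTiter-Fluor fluorescence after 1hr reagent incubation, measured in the same wells as the luciferase readout. VM7Luc4E2 cells were exposed to 15 compound concentrations with 10.0nM ICI-182,780 for 22hr at 37C.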
A general note: Quantitative high-throughput screening tests each substance at several concentrations.

Assay [2] can be described thus: qHTS assay to identify small molecule antagonists of the TGF-beta/Smad signaling pathway - cell viability counter screen (AID 1346824). Also: nearly all actives have a fitted effect of over 50% in size. The method, boiled down: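 Cytotoxicity counter-screen run in the same wells as the beta-lactamase Smad reporter read: CellTiter-Glo luminescence after 30 min at room temperature. HEK 293T SBE-bla cells had 5 hr compound exposure at 37 C with TGF-beta1 (0.25 ng/mL stock).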

Assay [3] is described as follows: qHTS assay to identify small molecule agonists of the TGF-beta/Smad signaling pathway (AID 1346859; active = well fitted activation curve with a large enough effect in the signal ratio in the repeat runs, not every such curve was filed as active; the % refers to the signal ratio; also: series mostly up to about 77 µM). The method, boiled down: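 Each well held 4,000 SBE-bla HEK 293T cells incubated overnight before compound addition; 5 hr later the cleavable FRET substrate went on for 2 hr at room temperature, and fluorescence was read at two emissions.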
Assay [4] addresses Thyrotropin-releasing hormone receptor (Homo sapiens) (UniProt P34981). Description: qHTS assay to identify small molecule antagonists of the thyrotropin-releasing hormone receptor (TRHR) signaling pathway (AID 1346877; active = well fitted inhibition curve with a large enough effect in the repeat runs, not every such curve was filed as active; also: series mostly up to about 51 µM). The method, boiled down: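 HEK293/TRHR cells, 18 h, 37 °C; Ca2+ dye 2 h; cpd 5 min RT; TRH 1 nM final; fluorescence read 3 min, 1 s intervals; 15 concs, triplicate.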

Assay [5] shares this target. Briefly: qHTS assay to identify small molecule agonists of the thyrotropin-releasing hormone receptor (TRHR) signaling pathway (AID 1346891; calls by dose curve; also: series mostly up to about 58 µM). The method in brief: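 Screening of agonists relied on calcium signalling in HEK293 cells expressing human TRHR: dye loading 2 h at 37 °C preceded compound addition and a 3-min fluorescence time course.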
Assay [6] is described as follows: Caspase-3/7 induction in HepG2 cells by small molecules, qHTS assay (AID 1346978). Also: nearly all actives have a fitted effect of over 15% in size. The method, boiled down:
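Caspase-3/7 induction was measured by Caspase-Glo 3/7 luminescence (30 min, room temperature) after a 17 hr compound exposure of wild-type HepG2 cells seeded at 2,000 per well and pre-incubated 5 hr.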

Assay [7] can be described thus: Caspase-3/7 induction in CHO-K1 cells by small molecules, qHTS cell viability counter screen (AID 1346979). Also: nearly all actives have a fitted effect of over 35% in size. Also: potency is read from the fitted curve at half-maximal effect. The method, boiled down:
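CellTiter-Fluor viability check, qHTS format: wild-type CHO-K1, 16hr compound treatment, 1hr reagent incubation, fluorescence read.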

Assay [8] is described as follows: Caspase-3/7 induction in CHO-K1 cells by small molecules, qHTS assay (AID 1346980). Also: nearly all actives have a fitted effect of over 15% in size. The method in brief:
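Luminescent Caspase-Glo 3/7 read (30min, room temperature) quantified apoptosis induction. Cells were wild-type CHO-K1, treated with compound for 17hr at 37 C and 5% CO2.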

The nature of assay [9]: Caspase-3/7 induction in HepG2 cells by small molecules, qHTS cell viability counter screen (AID 1346981). Also: nearly all actives have a fitted effect of over 30% in size. Also: potency is read from the fitted curve at half-maximal effect. The method, boiled down:
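Fluorescence read-out of live-cell protease activity (CellTiter-Fluor) after 1 hr with reagent. This was measured in the same wells as the caspase-3/7 luminescence, on HepG2 cells exposed to DMSO-dissolved compounds for 16 hr at 37 C.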

The target of assay [10] is Nuclear receptor subfamily 1 group I member 2 (Homo sapiens) (UniProt O75469). Briefly: Human pregnane X receptor (PXR) small molecule agonists, qHTS assay (AID 1346982). Also: nearly all actives have a fitted effect of over 35% in size. Also: potency is read from the fitted curve at half-maximal effect. The method, boiled down:
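HepG2 PXR-Luc reporter line, 5% charcoal-stripped FBS; 5 hr pre-incubation, compound (DMSO) 24 hr at 37 C/5% CO2; ONE-Glo 30 min RT; luminescence read-out.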

In assay [11] the target is Progesterone receptor (Homo sapiens) (UniProt P06401). Description: qHTS assay to identify small molecule agonists of the progesterone receptor (PR) signaling pathway (AID 1346784; calls by dose curve; also: nearly all actives have a fitted effect of over 30% in size). The method, boiled down: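 Compounds were tested for PR agonism in HEK 293T cells bearing a beta-lactamase gene under UAS control. Treatment lasted 16 hr at 37C; signal came from fluorescence of a FRET substrate.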

Assay [12] shares this target. Description: qHTS assay to identify small molecule antagonists of the progesterone receptor (PR) signaling pathway (AID 1346795; active = well fitted inhibition curve with a large enough effect in the signal ratio in the repeat runs, not every such curve was filed as active; the % refers to the signal ratio). The method, boiled down:
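In HEK293T cells bearing the PR-UAS-bla reporter, compound effects on promegestone-driven (1 nM) beta-lactamase expression are assessed after 16 hr using a fluorescent FRET substrate incubated 2 hr at room temperature.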

The nature of assay [13]: qHTS assay to identify small molecule antagonists of the progesterone receptor (PR) signaling pathway - cell viability counter screen (AID 1346798). Also: nearly all actives have a fitted effect of over 50% in size. Also: potency is read from the fitted curve at half-maximal effect. The method in brief: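 Following a 4 hr attachment, PR-UAS-bla HEK293T cells in charcoal-stripped FBS medium were exposed to compounds with R5020 for 16 hr; CellTiter-Glo was added and luminescence read after 30 min at room temperature.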

Assay [14] is described as follows: qHTS assay to identify small molecule agonists of the progesterone receptor (PR) signaling pathway - cell viability counter screen (AID 1346799; calls by dose curve; also: nearly all actives have a fitted effect of over 45% in size). The method, boiled down: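 Here, 3,000 PR-UAS-bla HEK293T cells per well were treated with compounds for 16 hr after a 6 hr preincubation at 37C and 5% CO2; cell viability is the CellTiter-Glo luminescence signal.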

A short description of assay [15]: qHTS assay to identify small molecule agonists of the TGF-beta/Smad signaling pathway - cell viability counter screen (AID 1346829). Also: top concentration of the series differs between compounds; nearly all actives have a fitted effect of over 45% in size. The method in brief:
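Luminescence from CellTiter-Glo, read after a 30 min room-temperature incubation, gives cell viability of SBE-bla HEK 293T cells treated 5 hr with compounds at 37 C.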

Assay [16] can be described thus: Human pregnane X receptor (PXR) small molecule agonists, qHTS cell viability counter screen (AID 1346977). Also: nearly all actives have a fitted effect of over 50% in size. Also: potency is read from the fitted curve at half-maximal effect. The method, boiled down:
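Tox21 qHTS format; PXR-Luc HepG2, 2,000/well, charcoal-stripped FBS 5%. Cpd exposure 24hr. Read: CellTiter-Fluor fluorescence, multiplexed with luciferase.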

Assay [17] addresses Nuclear receptor subfamily 1 group I member 2 (Homo sapiens) (UniProt O75469). Description: CYP3A4 induction through human pregnane X receptor (PXR) by small molecules, qHTS assay (AID 1346984). Also: nearly all actives have a fitted effect of over 40% in size. The method, boiled down:
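HepG2-derived DPX-2 line carrying PXR plus a CYP3A4-promoter luciferase reporter; cells plated 5 hr, compound-exposed 24 hr at 37C. CYP3A4 activity probed with 3uM (final) Luciferin-IPA for 3hr, then luciferase read after One-Glo.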

The target in assay [18] is Nuclear receptor subfamily 1 group I member 2 (Rattus norvegicus) (UniProt Q9R1A7). Description: Rat pregnane X receptor (rPXR) activation by small molecules, qHTS assay (AID 1346983). Also: nearly all actives have a fitted effect of over 20% in size. To be noted: rPXR luciferase reporter cells, One-Glo luminescence, 24 h; max activation: stronger effect = higher value. The method, boiled down:
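Luminescent readout (One-Glo luciferase, 30 min room temperature) followed 24 hr compound treatment at 37 C of rPXR cells plated 2,000 per well and preincubated 5hr; qHTS format with compounds delivered in DMSO.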

Assay [19] has as its target Nuclear receptor subfamily 1 group I member 2 (Homo sapiens) (UniProt O75469). Briefly: Human pregnane X receptor (PXR) activation by small molecules, qHTS assay (AID 1346985). Also: nearly all actives have a fitted effect of over 40% in size. The method in brief: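 DPX-2 cells (HepG2 co-transfected with a PXR response element and a CYP3A4-promoter luciferase construct) were seeded at 2,000 per well, rested 5 hr at 37C, then exposed to DMSO-dissolved compounds for 24 hr. Activation was read as luciferase luminescence.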

Assay [20] deals with Cytochrome P450 2D6 (Homo sapiens) (UniProt P10635). Briefly: Cytochrome P450 Family 2 Subfamily D Member 6 (CYP2D6) small molecule antagonists: luciferase reporter qHTS assay (AID 1671196). Also: nearly all actives have a fitted effect of over 50% in size. Also: potency is read from the fitted curve at half-maximal effect. The method in brief:
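Luminogenic proluciferin substrate, CYP2D6 enzyme; 10 min RT preincubation with compound, NADPH regeneration system added, 1 h RT. Stop/detection reagent, 20 min RT, luminescence read (RLU). Signal proportional to CYP activity.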

Molecules are shown by their SMILES. A number with no mark means an inactive call. Results filed as inconclusive are left out. Activity calls are given as the source filed them. Unless noted, calls follow the shape of the dose curve; as a rule, active = well fitted curve in the direction sought with a large enough effect in the repeat runs; inconclusive = weak or mixed curves; inactive = no such curve, though single readings can be large; an effect the other way counts as inactive or inconclusive.
% is scaled to controls: 0 for no effect and ±100 for the full control effect.

Thyrotropin-releasing hormone receptor (Homo sapiens), sequence (P34981 whole entry, looked up): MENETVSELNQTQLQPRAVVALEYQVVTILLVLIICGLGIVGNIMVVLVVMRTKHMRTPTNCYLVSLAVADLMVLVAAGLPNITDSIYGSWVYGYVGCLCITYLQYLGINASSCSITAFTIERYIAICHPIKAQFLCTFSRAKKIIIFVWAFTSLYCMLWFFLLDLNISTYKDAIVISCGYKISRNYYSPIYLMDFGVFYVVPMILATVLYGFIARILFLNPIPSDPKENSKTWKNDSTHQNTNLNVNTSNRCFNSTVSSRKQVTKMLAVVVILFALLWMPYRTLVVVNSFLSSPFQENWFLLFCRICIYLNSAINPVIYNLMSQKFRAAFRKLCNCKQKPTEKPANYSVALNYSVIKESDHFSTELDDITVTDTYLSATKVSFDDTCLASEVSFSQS
Nuclear receptor subfamily 1 group I member 2 (Homo sapiens), sequence (O75469 whole entry, looked up): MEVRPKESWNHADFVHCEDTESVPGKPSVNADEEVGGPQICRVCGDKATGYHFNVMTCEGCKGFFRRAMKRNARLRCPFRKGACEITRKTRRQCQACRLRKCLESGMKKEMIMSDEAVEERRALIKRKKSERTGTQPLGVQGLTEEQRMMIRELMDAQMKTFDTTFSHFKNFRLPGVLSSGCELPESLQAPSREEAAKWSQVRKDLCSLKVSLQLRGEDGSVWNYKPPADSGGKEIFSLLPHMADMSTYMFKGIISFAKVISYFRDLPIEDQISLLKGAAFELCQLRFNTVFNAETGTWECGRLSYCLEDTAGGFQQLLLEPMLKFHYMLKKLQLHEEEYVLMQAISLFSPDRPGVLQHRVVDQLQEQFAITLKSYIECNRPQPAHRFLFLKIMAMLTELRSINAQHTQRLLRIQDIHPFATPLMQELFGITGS
Cytochrome P450 2D6 (Homo sapiens), sequence (P10635 whole entry, looked up): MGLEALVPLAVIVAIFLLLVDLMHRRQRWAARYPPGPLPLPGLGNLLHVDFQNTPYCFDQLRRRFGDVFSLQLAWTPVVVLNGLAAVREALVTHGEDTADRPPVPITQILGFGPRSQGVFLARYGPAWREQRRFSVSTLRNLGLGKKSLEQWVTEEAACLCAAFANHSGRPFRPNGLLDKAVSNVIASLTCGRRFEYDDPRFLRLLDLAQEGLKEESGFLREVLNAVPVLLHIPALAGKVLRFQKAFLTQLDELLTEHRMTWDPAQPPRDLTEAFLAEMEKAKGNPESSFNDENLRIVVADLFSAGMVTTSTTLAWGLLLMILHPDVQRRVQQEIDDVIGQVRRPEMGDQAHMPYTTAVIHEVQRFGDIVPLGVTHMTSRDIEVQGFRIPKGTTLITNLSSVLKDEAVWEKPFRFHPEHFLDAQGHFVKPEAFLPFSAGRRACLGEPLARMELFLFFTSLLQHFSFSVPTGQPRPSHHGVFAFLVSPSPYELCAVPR
Progesterone receptor (Homo sapiens), sequence (P06401 whole entry, looked up): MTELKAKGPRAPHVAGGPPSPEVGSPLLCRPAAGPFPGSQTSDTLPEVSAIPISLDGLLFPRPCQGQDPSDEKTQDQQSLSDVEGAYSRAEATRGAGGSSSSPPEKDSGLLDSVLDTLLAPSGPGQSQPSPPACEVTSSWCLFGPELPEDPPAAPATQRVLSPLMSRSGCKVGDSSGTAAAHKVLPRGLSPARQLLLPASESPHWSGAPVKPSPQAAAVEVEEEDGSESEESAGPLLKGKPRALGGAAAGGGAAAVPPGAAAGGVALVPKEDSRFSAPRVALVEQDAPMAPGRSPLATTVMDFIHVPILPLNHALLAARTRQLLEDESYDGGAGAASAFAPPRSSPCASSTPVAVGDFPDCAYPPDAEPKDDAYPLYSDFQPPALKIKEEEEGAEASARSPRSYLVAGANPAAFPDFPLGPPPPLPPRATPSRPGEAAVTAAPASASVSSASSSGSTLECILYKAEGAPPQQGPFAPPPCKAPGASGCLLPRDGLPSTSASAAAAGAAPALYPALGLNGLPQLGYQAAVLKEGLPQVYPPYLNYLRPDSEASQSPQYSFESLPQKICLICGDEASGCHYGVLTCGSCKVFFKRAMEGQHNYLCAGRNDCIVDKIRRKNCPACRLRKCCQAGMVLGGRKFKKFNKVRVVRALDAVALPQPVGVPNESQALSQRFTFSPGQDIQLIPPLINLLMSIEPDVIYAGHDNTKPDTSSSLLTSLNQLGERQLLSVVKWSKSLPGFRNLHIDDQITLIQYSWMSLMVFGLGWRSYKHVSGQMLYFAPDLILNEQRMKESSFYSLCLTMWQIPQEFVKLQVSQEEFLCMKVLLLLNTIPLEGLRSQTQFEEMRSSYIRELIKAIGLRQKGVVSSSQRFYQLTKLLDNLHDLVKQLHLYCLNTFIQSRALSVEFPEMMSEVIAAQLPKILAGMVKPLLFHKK
Nuclear receptor subfamily 1 group I member 2 (Rattus norvegicus), sequence (Q9R1A7 whole entry, looked up): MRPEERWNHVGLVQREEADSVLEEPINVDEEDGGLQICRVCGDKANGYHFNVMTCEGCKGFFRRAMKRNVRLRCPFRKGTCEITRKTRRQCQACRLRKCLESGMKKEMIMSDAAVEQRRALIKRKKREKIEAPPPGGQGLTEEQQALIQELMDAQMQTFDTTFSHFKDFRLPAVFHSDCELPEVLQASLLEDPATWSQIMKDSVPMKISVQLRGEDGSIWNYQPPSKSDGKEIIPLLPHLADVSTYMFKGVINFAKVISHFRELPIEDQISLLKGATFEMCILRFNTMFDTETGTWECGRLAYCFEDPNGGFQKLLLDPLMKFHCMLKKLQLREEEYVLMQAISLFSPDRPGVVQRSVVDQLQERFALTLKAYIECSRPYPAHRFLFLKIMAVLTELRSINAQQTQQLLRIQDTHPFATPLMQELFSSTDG

For `Nc1nc2ccc([N+](=O)[O-])cc2s1`, the Potency is 54.5 µM (active) in [1], 47.2 µM (active) in [7], 61.1 µM (active) in assay [9] and 30.6 µM (active) in assay [10]. Besides, the Potency result in assay [2], in [3], in [5], in [6] and in assay [8] was “inactive” each time. In assay [4], the result was inactive.

Turning to `CN(C)CCN1C(=O)c2ccccc2N(C)c2ccccc21`, the Potency entry in [11], in assay [12], in assay [13], in [14], in assay [2] and in [15] was “inactive” in each case. Further, the Potency result in assay [5], in assay [16], in assay [6] and in assay [17] was “inactive” each time. Moreover, in [4], the compound was classed as inactive.

As to `CC(=O)N/N=C/c1ccc([N+](=O)[O-])o1`, the Potency entry in assay [11], in assay [12], in assay [13], in [14], in assay [2] and in assay [15] was “inactive” throughout. Also, the Potency result in assay [5], in [6], in [9], in assay [17], in [19] and in assay [20] was “inactive” throughout. In addition, in assay [4], the compound was classed as inactive. The Potency in [7] is 29.8 µM (active). In assay [18], the max activation is -3.83%.

On to `COC(=O)C1=C(C)NC(C)=C(C(=O)O[C@@H]2CCCN(Cc3ccccc3)C2)[C@@H]1c1cccc([N+](=O)[O-])c1`, for which the Potency result in assay [1], in assay [2], in [15], in assay [3], in [5] and in [6] was “inactive” in each case. Also, the Potency result in assay [8] was “inactive”. Further, the outcome in assay [4] was inactive. The figures for the Potency in [10] and in [20] were 2.11 µM (active) and 15.5 µM (active), respectively.

Turning to `Cc1ccccc1N=C(N)Nc1ccccc1C`, the Potency entry in assay [11], in [12], in assay [13], in [14], in assay [2] and in [15] was “inactive” throughout. For the same compound, the Potency result in assay [3], in assay [5], in assay [16], in [6], in assay [7] and in [9] was “inactive” each time. In addition, the Potency result in [10] is “inactive”. Also, the compound was called inactive in [4]. In addition, the Potency in [20] was 0.0156 µM (active).

Take `C=CC(=O)[O-].C=CC(=O)[O-].[Zn+2]`: the Potency entry in assay [1], in assay [2], in assay [15], in assay [3], in [16] and in assay [6] was “inactive” each time. Besides, the Potency result in assay [7], in assay [8] and in assay [10] was “inactive” each time. Besides, the Potency in [13] was 67 µM (active).

In the case of `NC1[C@H]2CN(c3nc4c(cc3F)c(=O)c(C(=O)O)cn4-c3ccc(F)cc3F)C[C@@H]12` (stereo not given in full), the Potency result in assay [1], in assay [14], in [15], in assay [3], in assay [5] and in [6] was “inactive” in each case. Also, the Potency entry in assay [8] and in assay [20] was “inactive” throughout. The result in assay [4] was inactive. Besides, the Potency in assay [16] was 29.8 µM (active); in assay [7] it was 3.76 µM (active); in assay [10] it was 26.6 µM (active).

As to `CCCCC(CC)CN` (stereo not given), the Potency result in assay [11], in assay [12], in assay [13], in assay [14], in [2] and in assay [15] was “inactive” each time. For the same compound, the Potency entry in assay [5], in assay [16], in assay [6], in assay [7], in assay [8] and in assay [9] was “inactive” in each case. The outcome in [4] was inactive. Also, the Potency in [20] was 36.2 µM (active).

Regarding `C[C@H]1C[C@H](O)c2ccsc2S1(=O)=O`, the Potency result in assay [11], in assay [12], in [13], in assay [14], in assay [15] and in assay [3] was “inactive” throughout. Also, the Potency result in assay [5], in assay [16], in [6], in assay [8], in assay [9] and in assay [10] was “inactive” each time. Besides, in assay [4], the outcome was inactive.
